The text below walks through data of PubChem BioAssay (NCI).

Test [1] in a line: NCI Yeast Anticancer Drug Screen. Data for the rad50 strain (AID 155).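 Note: 0% = growth of vehicle-only cultures of the same strain.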 The conditions noted are these: S. cerevisiae rad50 strain growth inhibition, hits give high values. Summed up:
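Relative growth inhibition (compound vs vehicle) was measured in yeast with a defined repair-gene alteration.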

A short description of test [2]: NCI Yeast Anticancer Drug Screen. Data for the mec2-1 strain (AID 157). The conditions noted are these: S. cerevisiae mec2-1 strain, hits give high values. Summed up:
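Cells of the genetically defined mec2-1 yeast strain are incubated with test compound. Inhibition of growth is calculated against vehicle-treated controls.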

Test [3] in a line: NCI Yeast Anticancer Drug Screen. Data for the sgs1 mgt1 strain (AID 161).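 Note: 0% = growth of cultures given vehicle only.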 The following applies: S. cerevisiae sgs1 mgt1 strain, hits give high values. Summed up: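 Mutant yeast exposed to compound; growth scored against vehicle-only wells.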
Test [4] in a line: NCI Yeast Anticancer Drug Screen. Data for the cln2 rad14 strain (AID 165).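 Note: 0% = growth equal to vehicle treated cultures.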 The following applies: S. cerevisiae cln2 rad14 strain, hits give high values. Summed up: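 The screen exposed genetically defined yeast (cln2 rad14) to test compounds and scored growth inhibition relative to vehicle-treated controls.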
Test [5] can be described thus: NCI Yeast Anticancer Drug Screen. Data for the bub3 strain (AID 167). The conditions noted are these: S. cerevisiae bub3 mutant strain, hits give high values. Summed up: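 Screening used yeast with an engineered genetic alteration affecting cell cycle control. Compound-exposed cultures were compared with vehicle cultures, and reduced growth was taken as inhibition.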

The nature of test [6]: NCI Yeast Anticancer Drug Screen. Data for the mlh1 rad18 strain (AID 175). The following applies: S. cerevisiae mlh1 rad18 strain growth inhibition, hits give high values. Summed up:
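Compound-treated yeast growth, normalised to vehicle controls. Strain bears defined DNA repair mutations.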

The mark [7] stands for this setting: at 5.0 µM (retest, dose inferred, filed as 0.5).
Where [8] appears, read: at 50.0 µM (retest, dose inferred, filed as 5.0).

Each structure is given as a SMILES string. This is part of a sample that, as a whole, favours compounds with a hit. Of some 79,000 tested, about 15% had one in any assay. Values without a mark were called inactive. Activity calls are given as the source filed them. Cut-off read from the data, not from the text of the source: active = growth inhibition above about 70%; inactive = the rest.

As to `CC(CSc1n[nH]c(=S)s1)c1ccccc1` (configuration not stated), the growth inhibition in test [1] (setting [7]) is 7%; in test [1] (setting [8]), 93% (active); in test [1] (at 50.0 µM), 97.1% (active); in test [2] (setting [7]), 11%; in test [2] (setting [8]), 96% (active); in test [2] (at 50.0 µM), 95.8% (active). Besides, the growth inhibition is 14% in test [3] (setting [7]); 96% (active) in test [3] (setting [8]); 95.8% (active) in test [3] (at 50.0 µM); 1% in test [4] (setting [7]); 93% (active) in test [4] (setting [8]); 95.2% (active) in test [4] (at 50.0 µM). Moreover, the growth inhibition in test [5] (setting [7]) was 23%; in test [5] (setting [8]), 94% (active); in test [5] (at 50.0 µM) it was 96.3% (active); in test [6] (setting [7]), 12%; in test [6] (setting [8]), 94% (active); in test [6] (at 50.0 µM), 95.1% (active).
On to `CC1(C)CCC2(C(=O)O)C(O)CC3(C)C(=CCC4C5(C)CCC(OC6OCC(O)C(O)C6OC6OCC(O)C(O)C6OC6OCC(O)C(OC7OC(CO)C(O)C(O)C7O)C6O)C(C)(C)C5CCC43C)C2C1` (configuration not stated), for which the growth inhibition was 8% in test [1] (setting [7]); 99% (active) in test [1] (setting [8]); 77.3% (active) in test [1] (at 50.0 µM); 7% in test [2] (setting [7]); 99% (active) in test [2] (setting [8]); 87.3% (active) in test [2] (at 50.0 µM). For the same compound, the growth inhibition in test [3] (setting [7]) was 6%; in test [3] (setting [8]), 99% (active); in test [3] (at 50.0 µM), 88% (active); in test [4] (setting [7]), 5%; in test [4] (setting [8]), 99% (active); in test [4] (at 50.0 µM), 86.6% (active). Further, the growth inhibition was 17% in test [5] (setting [7]); 100% (active) in test [5] (setting [8]); 86.5% (active) in test [5] (at 50.0 µM); 14% in test [6] (setting [7]); 99% (active) in test [6] (setting [8]); -30.2% in test [6] (at 50.0 µM).
Turning to `Nc1nc2ncc(CNc3ccc(C(=O)NC(CCC(=O)NC(CCC(=O)NC(CCC(=O)NC(CCC(=O)NC(CCC(=O)O)C(=O)O)C(=O)O)C(=O)O)C(=O)O)C(=O)O)cc3)nc2c(=O)[nH]1` (configuration not stated), the growth inhibition in test [1] (setting [7]) was -19%; in test [1] (setting [8]), -9%; in test [1] (at 50.0 µM) it was 25.2%; in test [2] (setting [7]), 0%; in test [2] (setting [8]) it was -6%; in test [2] (at 50.0 µM) it was 18.3%. Besides, the growth inhibition is 0% in test [3] (setting [7]); -12% in test [3] (setting [8]); 24.6% in test [3] (at 50.0 µM); 12% in test [4] (setting [7]); 1% in test [4] (setting [8]); 47% in test [4] (at 50.0 µM). For the same compound, the growth inhibition in test [5] (setting [7]) is -5%; in test [5] (setting [8]), -2%; in test [5] (at 50.0 µM), -19.5%; in test [6] (setting [7]) it was 10%; in test [6] (setting [8]), 20%; in test [6] (at 50.0 µM), 8.35%.
`CCOC(=O)c1cc(CC)sc1NC(=O)CC(C)=O`: the growth inhibition in test [1] (setting [7]) is 42%; in test [1] (setting [8]), 58%; in test [1] (at 50.0 µM), 46%; in test [2] (setting [7]), 35%; in test [2] (setting [8]), 53%; in test [2] (at 50.0 µM), 17.9%. Also, the growth inhibition was 42% in test [3] (setting [7]); 56% in test [3] (setting [8]); 57.2% in test [3] (at 50.0 µM); 38% in test [4] (setting [7]); 44% in test [4] (setting [8]); 59.5% in test [4] (at 50.0 µM). Moreover, the growth inhibition in test [5] (setting [7]) is 44%; in test [5] (setting [8]) it was 78% (active); in test [5] (at 50.0 µM) it was 70.8% (active); in test [6] (setting [7]), 46%; in test [6] (setting [8]) it was 71% (active); in test [6] (at 50.0 µM) it was 61.1%.
`Nc1ccc(Oc2ccccc2)c(Cl)c1`: the growth inhibition in test [1] (setting [7]) was 10%; in test [1] (setting [8]), 91% (active); in test [1] (at 50.0 µM), 97.6% (active); in test [2] (setting [7]) it was -15%; in test [2] (setting [8]), 30%; in test [2] (at 50.0 µM), 92.5% (active). Further, the growth inhibition is 4% in test [3] (setting [7]); 61% in test [3] (setting [8]); 97.6% (active) in test [3] (at 50.0 µM); 3% in test [4] (setting [7]); 60% in test [4] (setting [8]); 93.5% (active) in test [4] (at 50.0 µM). The growth inhibition in test [5] (setting [7]) was 69%; in test [5] (setting [8]), 52%; in test [5] (at 50.0 µM), 90.5% (active); in test [6] (setting [7]), 7%; in test [6] (setting [8]), 72% (active); in test [6] (at 50.0 µM) it was 98% (active).
On to `CCN(CC)CC(O)CNc1ccc(NCC2CO2)c2c1C(=O)c1ccccc1C2=O` (configuration not stated), for which the growth inhibition in test [1] (setting [7]) was 71% (active); in test [1] (setting [8]), 76% (active); in test [1] (at 50.0 µM), 34.1%; in test [2] (setting [7]), 23%; in test [2] (setting [8]) it was 79% (active); in test [2] (at 50.0 µM), 25.6%. Further, the growth inhibition is 76% (active) in test [3] (setting [7]); 84% (active) in test [3] (setting [8]); 48.8% in test [3] (at 50.0 µM); 49% in test [4] (setting [7]); 83% (active) in test [4] (setting [8]); 56% in test [4] (at 50.0 µM). Besides, the growth inhibition in test [5] (setting [7]) is 43%; in test [5] (setting [8]), 59%; in test [5] (at 50.0 µM), -36%; in test [6] (setting [7]), 52%; in test [6] (setting [8]), 74% (active); in test [6] (at 50.0 µM) it was 59%.
As for `Cc1nn(CCO)c(C)c1N=[N+]([O-])c1c(C)nn(CCO)c1C`, the growth inhibition in test [1] (setting [7]) is 12%; in test [1] (setting [8]), 98% (active); in test [1] (at 50.0 µM), 88.8% (active); in test [2] (setting [7]), 12%; in test [2] (setting [8]) it was 98% (active); in test [2] (at 50.0 µM) it was 91.8% (active). For the same compound, the growth inhibition was 24% in test [3] (setting [7]); 98% (active) in test [3] (setting [8]); 89.3% (active) in test [3] (at 50.0 µM); 9% in test [4] (setting [7]); 95% (active) in test [4] (setting [8]); 86% (active) in test [4] (at 50.0 µM). Moreover, the growth inhibition is 20% in test [5] (setting [7]); 97% (active) in test [5] (setting [8]); 90.6% (active) in test [5] (at 50.0 µM); 27% in test [6] (setting [7]); 98% (active) in test [6] (setting [8]); 89.1% (active) in test [6] (at 50.0 µM).
As to `Cc1ccc(/C=N/Nc2cc(C)c3cccc(C)c3n2)s1`, the growth inhibition in test [1] (setting [7]) was 9%; in test [1] (setting [8]) it was 94% (active); in test [1] (at 50.0 µM) it was 89.3% (active); in test [2] (setting [7]), -1%; in test [2] (setting [8]), 95% (active); in test [2] (at 50.0 µM), 92.6% (active). For the same compound, the growth inhibition was 3% in test [3] (setting [7]); 93% (active) in test [3] (setting [8]); 92% (active) in test [3] (at 50.0 µM); 3% in test [4] (setting [7]); 95% (active) in test [4] (setting [8]); 90.3% (active) in test [4] (at 50.0 µM). Moreover, the growth inhibition in test [5] (setting [7]) is 4%; in test [5] (setting [8]), 97% (active); in test [5] (at 50.0 µM), 90.8% (active); in test [6] (setting [7]) it was 13%; in test [6] (setting [8]) it was 93% (active); in test [6] (at 50.0 µM), 90% (active).
Turning to `O=C(OC12CC3CC(CC(C3)C1)C2)c1ccc(NCc2cc(O)ccc2O)cc1`, the growth inhibition was 39% in test [1] (setting [7]); 94% (active) in test [1] (setting [8]); 84.7% (active) in test [1] (at 50.0 µM); 28% in test [2] (setting [7]); 96% (active) in test [2] (setting [8]); 88% (active) in test [2] (at 50.0 µM). The growth inhibition in test [3] (setting [7]) is 39%; in test [3] (setting [8]), 95% (active); in test [3] (at 50.0 µM), 90.8% (active); in test [4] (setting [7]), 17%; in test [4] (setting [8]), 95% (active); in test [4] (at 50.0 µM), 87.8% (active). For the same compound, the growth inhibition in test [5] (setting [7]) was 28%; in test [5] (setting [8]), 91% (active); in test [5] (at 50.0 µM) it was 89.8% (active); in test [6] (setting [7]) it was 32%; in test [6] (setting [8]), 94% (active); in test [6] (at 50.0 µM), 88.5% (active).
